Kir21 block: blocks the mouse Kir2.1 inward-rectifier potassium channel. P35561. HEK293-Kir2.1, FluxOR thallium flux fluorescence; stronger effect = lower value. hit rate 0.85% among 310,000. B-score at 10 µM;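 active = fluorescence ratio B-score at or below minus 3 SD of library scores, with starting-brightness B-score within 2 SD, cut at about -4.2 in these data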;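 note: channel flux triggered by added potassium and thallium sulfate stimulus; B-score of peak minus minimum fluorescence over baseline after thallium stimulus; more negative B-score means stronger Kir2.1 block with less thallium influx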
Target sequence (P35561 whole entry, looked up): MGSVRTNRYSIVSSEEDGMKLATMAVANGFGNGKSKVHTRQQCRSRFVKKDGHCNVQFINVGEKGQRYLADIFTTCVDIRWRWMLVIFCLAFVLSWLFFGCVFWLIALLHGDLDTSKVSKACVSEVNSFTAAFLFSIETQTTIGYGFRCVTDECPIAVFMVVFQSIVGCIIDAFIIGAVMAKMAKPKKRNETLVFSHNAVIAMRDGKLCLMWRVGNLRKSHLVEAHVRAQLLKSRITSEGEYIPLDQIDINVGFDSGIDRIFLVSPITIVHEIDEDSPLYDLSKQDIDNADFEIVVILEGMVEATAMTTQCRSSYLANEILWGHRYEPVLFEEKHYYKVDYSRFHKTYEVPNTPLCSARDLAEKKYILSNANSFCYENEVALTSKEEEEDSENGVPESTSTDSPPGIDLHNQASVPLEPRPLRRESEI
TAG inh: triacylglycerol accumulation inhibition; inhibition, % at 12.5 µM; H9c2 cells, Nile Red lipid (TAG) fluorescence; cells loaded with 200 µM oleic acid; AID 651582; hit rate 0.66% among 230,000;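 active = pattern-corrected inhibition of lipid staining of at least 50% with the nuclear-stain viability signal not falling by more than 50%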
CHT PAM: allosteric activators of human choline transporter CHT; Q9GZV3; CHT-expressing cells, membrane potential dye, choline EC20; stronger effect = higher value; LV-AA mutant CHT in HEK293 cells; B-score at 10 µM; hit rate 0.49% among 310,000; AID 488977;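 active = initial fluorescence not abnormally high and integrated response B-score, plate-corrected, over 3 SD above library mean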
CHT block: inhibitors of human choline transporter CHT | AID 488975 | B-score at 10 µM | CHT-expressing cells, membrane potential dye, choline response; stronger effect = lower value | hit rate 0.86% among 310,000;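 active = B-score over 3 SD under the library average, and starting fluorescence ratio not unusually high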;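 note: choline stimulus applied at its EC90 after an EC20 pre-addition; B-score computed on integrated fluorescence ratio after choline addition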
CHT inh conf: confirmation of human choline transporter CHT inhibitors. shares compounds with CHT block. CHT activity remaining % of control (stronger effect = lower value), % at 10 µM. AID 493221. hit rate 70% among 2,400. CHT-expressing cells, choline membrane potential dye; LV-to-AA substituted CHT, HEK293 cells;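 active = choline transporter activity left, mean of duplicates at 10 µM, below buffer-only control mean minus 3 SD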;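 note: depolarization triggered by choline at its EC90 following an EC20 pre-addition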
HEK293 MPD ctr: activity in parental HEK293 cells lacking CHT; membrane potential dye, choline response; active = decrease or increase beyond buffer ±3SD; hit rate 4% among 2,400; membrane potential ratio readout (active if shifted either direction beyond buffer ±3SD; no single direction) at 10 µM; shares compounds with CHT block;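 note: parental cells lack the transporter so any hit is non-specific; ratio is peak minus trough fluorescence over baseline after EC90 choline challenge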
A number is an active result; . = inactive; / = no result given. A selection: hits, their analogues and other compounds. The true share with any hit is near 2%.

SMILES	Kir21 block	TAG inh	CHT PAM	CHT block	CHT inh conf	HEK293 MPD ctr
CCOC(=O)N1CCN(C(=O)c2ccc(N(Cc3ccc(C)cc3)S(C)(=O)=O)cc2)CC1	.	/	.	.	/	/
O=C(c1ccncc1)c1ccc(N2CCN(C3CC(=O)N(Cc4cccs4)C3=O)CC2)cc1 (configuration not stated)	.	.	.	-5.62	.	.
CSc1ccccc1NS(=O)(=O)c1ccccc1	.	.	.	.	/	/
Cc1ccc2nc3sc(C(=O)N4CCCc5ccccc54)c(N)c3cc2c1	.	/	.	.	/	/
CCOc1ccc(-n2c(-c3ccc(Br)cc3)c[n+]3c2CCCCC3)cc1	.	.	.	.	/	/
COc1ccc(CCN2CCCC(CN(C)Cc3cc(OC)ccc3OC)C2)cc1 (configuration not stated)	.	/	.	.	/	/
COc1cccc(CN(C)C(=O)c2cc(COc3ccc4ncccc4c3)on2)c1	.	.	.	-6.05	.	.
CC(C)c1nnc(NC(=O)c2nc(S(=O)(=O)Cc3ccccc3)ncc2Cl)s1	.	/	.	-7.7	3.0%	.
COC(=O)C1=C(C)NC(=O)/C1=C\c1cc(C)n(-c2ccccc2C)c1C	.	.	.	.	/	/
COc1cc(OC)c(S(=O)(=O)NC(C)C)cc1S(=O)(=O)NC(C)C	.	.	.	.	/	/
COc1ccc(C(=O)c2cc([N+](=O)[O-])ccc2N2CCN(C)CC2)cc1	.	.	.	-6.9	44%	4.7
CC(c1ccco1)N(C(=O)c1ccccc1NS(=O)(=O)c1ccc(Cl)c([N+](=O)[O-])c1)c1ccccn1 (configuration not stated)	.	/	.	-7.8	66%	.
CCn1cc(C(=O)NCCC2=CCCCC2)c(=O)c2cc(S(=O)(=O)N(C)C)ccc21	.	/	.	.	/	/
COc1ccc(OC)c(N(CC(=O)NCc2cccnc2)S(C)(=O)=O)c1	.	.	.	.	/	/
CC(O)[C@H]1CNCCN1CCc1cccc(F)c1 (some centres not stated)	.	.	.	.	/	/
CC(C)(C)C(=O)NNC(=O)c1cc2sccc2s1	.	.	.	-5.8	.	.
CN(C)C1(CN=Cc2cc(Cl)cc([N+](=O)[O-])c2O)CCCCC1	.	/	.	-6.3	36%	.
COc1ccc(OC)c(CCNC(=O)CSc2ccsc2[N+](=O)[O-])c1	.	.	.	.	/	/
CC(NC(=O)/C=C/c1ccccc1)c1ccccc1 (configuration not stated)	.	.	.	-5.4	.	.
Cc1nnc(SCC(=O)Nc2ccc(F)cc2F)n(N)c1=O	.	.	.	.	/	/
Fc1ccccc1-c1nc2c(s1)CCc1onc(-c3ccc(Br)cc3)c1-2	.	.	.	.	/	/
COc1ccc(OC(C)C(=O)NCCC2=CCCCC2)cc1 (configuration not stated)	-6.4	.	.	-5.1	.	.
C=C(C)COc1ccc(-c2[nH]ncc2-c2ccc(Br)cc2)c(O)c1	.	/	.	-5.5	.	.
Cc1ccc(S(=O)(=O)N2CCCCC2)cc1NC(=O)CSc1nncn1-c1ccccc1	.	/	.	-6.1	41%	.
O=C(Cn1sc2ccccc2c1=O)N1CCN(C(=O)c2ccco2)CC1	.	/	.	.	/	/
SMILES	Kir21 block	TAG inh	CHT PAM	CHT block	CHT inh conf	HEK293 MPD ctr
O=C(NCCCN1CCCC1)c1ccc2c(c1)N(Cc1ccccc1)CCS2	.	.	.	-5.4	36%	4
CCCc1cc(NCCN(C)C)n2c(nc3ccccc32)c1C#N	.	.	.	-6.1	51%	.
COc1ccc(C(=O)N[C@H]2CCCCNC2=O)cc1OC1CCN(C(C)C)CC1	.	/	.	-9.2	34%	.
CCC(=O)N1CCC(NC(=O)Nc2ccc(OC(F)(F)F)cc2)CC1	/	.	/	/	/	/
Cn1c(=O)c2c(nc(CN3CCOCC3)n2CCc2ccccc2)n(C)c1=O	.	.	.	-5.03	.	.
CSC1=C(C#N)C(c2ccncc2)C(C(=O)Nc2ccccc2)=C(C)N1 (configuration not stated)	.	.	.	-5	51%	.
O=C(CSCc1nc2ccccc2[nH]1)N1CCN(c2ccc(F)cc2)CC1	.	.	.	-5	.	.
O=C(Oc1ccc(=O)n(-c2ccccc2)n1)c1ccc(F)cc1	.	.	.	.	/	/
Cc1ccc(C(=O)NCCNC(=O)c2ccc(F)cc2)cn1	.	/	.	.	/	/
Cn1c(=O)[nH]c(=O)c2c1nc(N1CCCCC1)n2C/C=N/Nc1ccc(C(=O)O)cc1	.	.	.	.	/	/
CCn1c(SCC(=O)c2ccccc2)nnc1-c1cccs1	.	.	.	-6.65	68.3%	.
CCN1CCN(Cc2nc3c(c(=O)n(C)c(=O)n3C)n2CCc2ccccc2)CC1	/	.	/	/	/	/
COc1cc(C(=O)NCCC(=O)NC2CCC(C)CC2)cc(OC)c1OC (configuration not stated)	.	/	.	.	/	/
CCOC(=O)c1ccc2c(c1)[nH]c(=S)n2CC	.	/	.	-5.08	56.0%	.
COc1cc(/C=C2/S/C(=N/S(=O)(=O)Cc3ccccc3)NC2=O)c([N+](=O)[O-])cc1OC	.	.	.	-6.3	37%	.
COCC(=O)NC1CCN(S(=O)(=O)c2cccc(C(C)=O)c2)CC1	.	.	.	-5.1	.	.
Cn1c(NC(=O)CCC2CCCCC2)cc(=O)n(C)c1=O	.	.	.	-6.4	.	.
Cc1ccc2nc(-c3ccccc3)cc(C(=O)NCCCn3ccnc3)c2c1	.	.	.	-11	30%	.
COc1ccc(C(=O)Nc2ccncc2)cc1[N+](=O)[O-]	.	/	.	.	/	/
COCCn1c(SCC(=O)Nc2ccccc2C(F)(F)F)nc2ccccc2c1=O	.	/	.	-5.3	.	.
Cc1ccc(S(=O)(=O)N2CCCCC2C(=O)N2CCN(Cc3ccccc3)CC2)cc1 (configuration not stated)	.	.	.	-7.9	37%	-8.6
COc1ccc(NC(=O)C2Cc3c(-c4cccc(F)c4)ccnc3O2)cn1 (configuration not stated)	/	.	/	/	/	/
CSC(=S)N/N=C(\C)c1ccc(Br)cc1	.	.	.	.	/	/
Cc1ccc(C(C)NC(=O)C2CCCC2)cc1C (configuration not stated)	.	.	.	-5.4	44%	.
CCCc1cc(NCC2CCCO2)n2c(nc3ccccc32)c1C#N (configuration not stated)	.	.	.	-6.9	43%	.
CC(Oc1ccc([N+](=O)[O-])cc1Cl)C(=O)Nc1ccc(C(N)=O)cc1 (configuration not stated)	.	/	.	.	/	/
CSc1ccc(CCNC(=O)CCc2nnc3ccc(N4CCCC4)nn23)cc1	.	.	.	-5.3	.	.
CC(C)c1nc(SCC(=O)Nc2ccc([N+](=O)[O-])cc2Br)n[nH]1	.	.	.	-5.8	.	.

Screens from PubChem.
